Test results as given in ChEMBL document CHEMBL3988442, “University of Dundee, Small-Polar-MMV Screening Library” (2021).

Each compound was assayed against AMP-activated protein kinase, AMPK (Homo sapiens) (UniProt P54646+O43741+P54619+Q9UGJ0+Q9Y478+Q13131+Q9UGI9) (assay: AMP-dependent Kinase enzyme assay. An in vitro enzyme assay that detects ADP turnover that is directly proportional to AMPK activity. This uses naive AMPK that is activated during the assay with MK-8722). Details: 30 µM.
Format: functional
Parameters: scale not given: direction of the effect not stated beside the values

Q: With `Cc1ccccc1CN1CCCC1c1cccc(Nc2nccs2)n1` (stereo not given) as the compound, how does the Percent Effect read?
A: 16.4%

Q: With `Cc1ncoc1C(=O)N1CCCC(c2ccc3c(N)nn(C)c3n2)C1` (stereo not given) as the compound, how does the Percent Effect read?
A: 11.4%

Q: How did the Percent Effect turn out when `CCN(CC(=O)NC)C(=O)c1sc(Cc2ccccc2)nc1C` was run?
A: -3.98%

Q: For `Cc1ccc(-c2nc(C(=O)N(C)CC(=O)N3CCCC3)cs2)c(C)c1`, which Percent Effect is on record?
A: 1.55%

Q: How did the Percent Effect turn out when `Cc1ccncc1CN1CCOCC1c1[nH]ncc1C` (stereo not given) was run?
A: 17%

Q: For `Cc1csc(C(=O)N2CCC(S(C)(=O)=O)CC2)c1`, which Percent Effect is on record?
A: -2.86%

Q: How did the Percent Effect turn out when `CSCCC(NC(=O)c1ccccc1)C(=O)N(C)Cc1ccsc1` (stereo not given) was run?
A: -4.15%

Q: How did the Percent Effect turn out when `CCCc1nc(C)cc(N2Cc3cnn(CCO)c3C2)n1` was run?
A: 5.18%

Q: With `Cc1c(NC(=O)NC(C)CCO)cccc1OC1CCCC1` (stereo not given) as the compound, how does the Percent Effect read?
A: -7.69%

Q: How did the Percent Effect turn out when `O=C(NCC1CCCO1)Nc1nnc(C(F)(F)F)s1` (stereo not given) was run?
A: 3.01%

Q: With `CC(C)n1cnnc1CN(C)C(=O)c1cc(COc2ccccc2)[nH]n1` as the compound, how does the Percent Effect read?
A: 0%

Q: How did the Percent Effect turn out when `CNC(=O)N1CCOCC1c1c(C)nn(C)c1C` (stereo not given) was run?
A: -2.45%

Q: How did the Percent Effect turn out when `Cc1c(C(=O)N(C)c2ccccc2)cccc1N(C)S(C)(=O)=O` was run?
A: 12%

Q: How did the Percent Effect turn out when `C[C@@H]1CN(Cc2cc3ccccc3n2C)CC[C@]1(C)O` was run?
A: 5.04%

Q: For `Cc1cc(CN(C)C(C(=O)O)c2ccc(C(C)(C)C)cc2)on1` (stereo not given), which Percent Effect is on record?
A: 8.61%

Q: For `COc1cccc(O[C@H]2CCN(c3nc(C)cc(C)n3)CC[C@@H]2O)c1`, which Percent Effect is on record?
A: 1.31%

Q: For `c1cnc(N2CCC(c3nccn3CC3CC3)CC2)nc1`, which Percent Effect is on record?
A: 9.63%

Q: With `CN1C[C@]2(CC[C@@H](C(=O)N3CCOCC3)CC2)Oc2ccccc2C1=O` as the compound, how does the Percent Effect read?
A: 11.1%

Q: How did the Percent Effect turn out when `Cc1[nH]nc(CCC(=O)N2CCc3ncnc(NCCO)c3CC2)c1C` was run?
A: 3.08%

Q: With `CN(C)CCN(C)C(=O)c1cn(CC2CCCCC2)nn1` as the compound, how does the Percent Effect read?
A: 10.7%
